A selection: hits, their analogues and other compounds. The true share with any hit is near 2.4%.
CHRM1 agonist: human M1 muscarinic receptor agonists, primary screen, Fluo-8 calcium fluorescence, CHO-K1 cells, HTS | activation, % at 3 µM | hit rate 0.33% among 360,000 | CHO-K1 hM1, agonist mode; 0% DMSO, 100% acetylcholine EC100;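 active means activation above the run's mean compound activation plus 3 SD, cut at about 16% in these data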;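 further: peak over basal fluorescence ratio within a 140 s kinetic read after compound addition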
Target sequence (P11229 whole entry, looked up): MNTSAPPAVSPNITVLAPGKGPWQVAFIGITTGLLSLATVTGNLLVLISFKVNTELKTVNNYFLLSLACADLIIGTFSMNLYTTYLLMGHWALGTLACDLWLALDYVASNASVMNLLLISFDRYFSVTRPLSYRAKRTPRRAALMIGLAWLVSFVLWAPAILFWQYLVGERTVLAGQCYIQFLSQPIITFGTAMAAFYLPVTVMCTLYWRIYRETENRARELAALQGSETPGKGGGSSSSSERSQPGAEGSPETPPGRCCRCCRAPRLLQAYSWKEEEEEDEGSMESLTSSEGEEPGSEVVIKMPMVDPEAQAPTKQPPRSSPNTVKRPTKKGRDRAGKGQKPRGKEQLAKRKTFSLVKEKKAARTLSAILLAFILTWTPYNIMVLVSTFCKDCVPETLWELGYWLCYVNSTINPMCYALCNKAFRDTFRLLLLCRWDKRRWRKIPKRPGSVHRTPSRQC
CHO-K1 Ca ag: counter-screen for M1 agonists: effect in parental CHO-K1 cells; AID 602248, 2012; Fluo-8 calcium fluorescence; scaled to maximal ATP response, vehicle zero; hit rate 0.48% among 360,000; activation, % at 3 µM; in the data active means activation above about 15%;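 further: untransfected CHO-K1 host cells lacking M1 receptor as counterscreen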
CHRM1 antagonist: human M1 muscarinic receptor antagonists, primary screen, CHO-K1 cells, Fluo-8 calcium fluorescence, 1536-well | Muscarinic acetylcholine receptor M1 (Homo sapiens), P11229 | CHO-K1 hM1, ACh EC80 antagonist | inhibition, % at 3 µM | hit rate 1.3% among 360,000 | AID 588852, 2011;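 active means percent inhibition above its own plate's cutoff, namely the mean of that plate's compound wells plus 3 SD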;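 further: peak over basal fluorescence ratio during 140 s after agonist addition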
CHO-K1 Ca PAM: nonselective calcium activators in parental CHO-K1 cells, primary screen, counter-screen for M1 PAM project, cell-based, Fluo-8 calcium fluorescence, full deck, 1536-well; ATP EC20; 0% at ATP EC20, 100% at ATP max; activation, % at 3 µM; hit rate 0.02% among 360,000; AID 602247, 2012;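 active means activation above the run cutoff, the mean activation of all test compounds plus 3 SD, cut at about 40% in these data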;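 further: peak over basal fluorescence ratio in a 140 s read after ATP addition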
M1 PAM: human M1 muscarinic receptor positive allosteric modulators, primary screen, CHO-K1 cells, Fluo-8 calcium fluorescence, 1536-well | hit rate 0.088% among 360,000 | activation, % at 3 µM | Muscarinic acetylcholine receptor M1 (Homo sapiens), P11229 | CHO-K1 hM1, ACh EC20; 0% = ACh EC20, 100% = maximal ACh | AID 588819, 2011; in the data active means activation above about 19%, passing the limit was not always enough
CHO-K1 Ca antag: M1 antagonist counterscreen hit in parental CHO-K1 cells | inhibition, % at 3 µM | hit rate 0.6% among 360,000 | ATP-induced calcium, Fluo-8 fluorescence;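 active means inhibition above a per-plate cutoff, the plate's mean sample inhibition plus 3 SD, cut at about 24% in these data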
Large screens that a line does not name were inactive.

Cc1ccc(C(OCC(O)CNCc2ccc(F)cc2)c2ccccc2)cc1 (stereo not drawn)	CHO-K1 Ca ag 17.4, CHO-K1 Ca antag 35.6
O=S(=O)(NCc1ccccc1)c1ccc(S(=O)(=O)N(Cc2cccs2)CC2CCCO2)cc1 (stereo not drawn)	CHO-K1 Ca antag 28
C=C(C)c1cc2c(ccc3ccc(=O)oc32)o1	none
COc1ccc(/C=C(/NC(=O)c2ccc(Br)o2)C(=O)Nc2cccc(C(=O)O)c2)cc1	none
COc1ccccc1C1CCN(Cc2cccc([N+](=O)[O-])c2)CC1	CHRM1 antagonist 35.3
COc1ccc(C(O)c2nc(-c3ccc(N(C)C)cc3)cs2)cc1 (stereo not drawn)	CHO-K1 Ca ag 24
O=C1C2CSCN2C(=O)CN1CCCN1CCN(C(c2ccccc2)c2ccccc2)CC1 (stereo not drawn)	CHRM1 antagonist 62
OC(C#CCN1CCCC1)(c1ccccc1)c1cccnc1 (stereo not drawn)	CHRM1 antagonist 99
CCOC(=O)C1CCCN(C(=O)CCCn2nc(C)n3c(cc4sccc43)c2=O)C1 (stereo not drawn)	CHRM1 agonist 34
Oc1ccc(Br)cc1C=Nc1ccc2c3c(cccc13)CC2	CHO-K1 Ca ag 22, CHO-K1 Ca antag 32
O=C(CN1CCN(c2ccccc2O)CC1)NC(c1ccccc1)c1ccccc1	none
CC1CCCN(CCCNC(=O)c2ccc3c(c2)N(Cc2ccc(F)cc2)C(=O)c2ccccc2S3=O)C1 (stereo not drawn)	CHRM1 antagonist 42
CC1CN(C)C(C)C/C1=N\Oc1ccc([N+](=O)[O-])cc1 (stereo not drawn)	none
OCC1(Cc2ccccc2)CCN(Cc2ccc(-c3ccco3)cc2)CC1	none
O=C(NCc1ccccc1)C1CCN(S(=O)(=O)c2ccc(N3CCCC3=O)cc2)CC1	none
O=C(CN1CCCCCC1)Nc1ccccc1Oc1ccccc1	CHRM1 antagonist 41
CC(C)CCNC(=O)Nc1ccc2c(c1)N(C)C(=O)CS2	CHRM1 antagonist 32.9
Cc1ccc(-c2csc(N(CCCN3CCOCC3)C(=O)c3ccco3)n2)cc1	none
CCCCCCOc1ccc(N2C(=O)CC(SC(=NCC)NCC)C2=O)cc1 (stereo not drawn)	none
COc1ccc(CNc2cccc3[nH]c(C(F)(F)F)nc23)cc1	none
OC[C@H]1O[C@@H](n2cnc3c(NCc4ccco4)ncnc32)[C@H](O)[C@@H]1O	CHRM1 agonist 35
C=CCNc1nc2cc(-c3cccc(Cl)c3)sc2c(=O)n1C	none
Clc1ccc(CN2CCc3c([nH]c4ccccc34)C2)cc1Cl	none
O=C(Nc1ccc2c(c1)OCO2)c1ccc2sc([C@@H]3O[C@H](CO)[C@@H](O)[C@H]3O)nc2c1	none
O=S(=O)(c1ccc(SCCO)nc1)N1CCOCC1	none

Screening data as filed in PubChem.
